KinaseGlo FLuc: Counterscreen for Luciferase (Kinase-Glo TM) Inhibition | Luciferin 4-monooxygenase (Photuris pensylvanica), Q27757 | Kinase-Glo luciferase, ATP luminescence, 8 min | Potency, µM (series often up to 38.3 µM), inactives show at the highest dose activity change, negative = inhibition, actives largely listed as inhibitors | 200,000 compounds, 0.28% hits | AID 1379, 2008; active means well fitted inhibition curve with a large enough effect; inconclusive means small, poorly fitted or top-dose-only effect; further: potency means the concentration at half of the fitted maximal effect; nearly all actives have a fitted effect of over 60% in size
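Compound is pinned into ATP-containing buffer (10 uM ATP, imidazole pH 7.2, 7 mM MgCl2). Kinase-Glo luciferase reagent is then added. Light output is recorded following an 8-min room-temperature incubation.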
KCNH2 WT inh: qHTS for Inhibitors of KCHN2 3.1: Wildtype qHTS. Voltage-gated inwardly rectifying potassium channel KCNH2 (Homo sapiens), Q12809. U2OS, BacMam KCNH2, thallium flux FluxOr; active compounds read low. activity change, % at 1.84 µM. 340,000 compounds, 0.37% hits;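 active means maximum activity change below -70%; inconclusive means maximum activity change between -70% and -50%; inactive means maximum activity change above -50%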
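U2OS cells were transduced with wild-type KCNH2 virus (2.03 x 10^8 / mL) for 4 h at room temperature, then cultured overnight at 37 C. Thallium flux was read with FluxOr dye. Rate constants were normalized to DMSO controls.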
KCNH2 3.1 inh: qHTS for Inhibitors of KCHN2 3.1: Mutant qHTS | Potassium voltage-gated channel subfamily H member 2, brain isoform KCNH2 3.1 (human) | U2OS KCNH2 3.1, thallium flux FluxOr; active compounds read low | activity change, % (tested at about 1.8 µM) | 340,000 compounds, 0.95% hits;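 active means maximum activity change below -70%; inconclusive means maximum activity change from -70% to -50%; inactive means maximum activity change above -50%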;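 further: thallium influx rate constant from kinetic fluorescence after stimulation buffer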
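Kinetic fluorescence (2 min after stimulation buffer) measures Tl+ influx through KCNH2 3.1 expressed by viral transduction in U2OS cells; the rate constant is normalized against DMSO controls serving as positive and negative references.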
* marks the source's active call; other numbers are inactive results; ? = inconclusive; · = no result given; [ ] = another dose, or the depositor's remark. A selection: hits, their analogues and other compounds. The true share with any hit is near 1.2%. On the % scale 0 is the no-effect control and ±100 the full control effect.

SMILES	KinaseGlo FLuc	KCNH2 WT inh	KCNH2 3.1 inh
O=C(NCCc1c[nH]c2ccccc12)C1CCN(S(=O)(=O)c2ccccc2)CC1	·	1	-2
Cc1nc(N2CCN(c3ccccn3)CC2)c2c(C)c(C(=O)Nc3ccc(Br)cc3C)sc2n1	·	-42	-99*
CC(C)CCCC(C)C1CCC2C3CC=C4CC(O)CCC4(C)C3CCC12C (configuration not stated)	-2%	·	·
Cc1ccc(NC(=O)c2sc3ncnc(N4CCN(c5ccccn5)CC4)c3c2C)c(C)c1	·	-73*	-114*
COc1ccc(NC(=O)c2ccc(NCC3CCCO3)c([N+](=O)[O-])c2)cc1 (configuration not stated)	-2%	5	9
CC(C)NS(=O)(=O)c1ccc(NC(=O)C(C)OC(=O)CCC(=O)c2cccs2)cc1 (configuration not stated)	·	1	-7
Cc1oc(-c2ccc(F)cc2)nc1CN(Cc1ccccn1)CC1CCCO1 (configuration not stated)	-1%	-18	-32
OC(COc1ccc(Cl)cc1)CN1CCN(c2cccc(Cl)c2)CC1 (configuration not stated)	·	7	-78*
Cc1ccccc1C(=O)OCc1nnc(-c2ccc(Cl)cc2)o1	-5%	-2	-77*
Cc1ccc(C(=O)Nc2ccccc2C(=O)O)cc1S(=O)(=O)Nc1ccccc1	·	-7	-3
Cc1csc(=NC(=O)c2ccccc2)n1C	-25%	-1	1
N#CC(CCc1ccc([N+](=O)[O-])cc1)(CCc1ccc([N+](=O)[O-])cc1)C(N)=O	·	-93*	-129*
c1ccc2c(c1)Cc1cc3ccccc3nc1-2	10µM*	1	3
c1ccc(COc2ncnc3c2ncn3CCCNCC(c2ccccc2)c2ccccc2)cc1	·	-18	-72*
O=[N+]([O-])c1cccc(OCCCN2CCC(Cc3ccccc3)CC2)c1	·	-86*	-88*
Cc1cccc(CNS(=O)(=O)c2csc(C(N)=O)c2)c1	·	-3	-5
O=C(NCCCc1ccccc1)C(=O)NCC1OCCN1S(=O)(=O)c1cc(F)ccc1F (configuration not stated)	·	-6	27
CC(=O)c1ccc(N2CCN(C(=O)C(=O)c3cn(CC(=O)N4CCOCC4)c4ccccc34)CC2)cc1	·	2	-10
C[C@@]12C(=O)OC(=O)[C@]1(C)[C@H]1CC[C@@H]2O1	-3%[17.1 µM]	·	·
O=C(CNC(=S)N(CCCN1CCOCC1)Cc1cccs1)N1CCCCCC1	0%	-148*	-181*
COc1ccc2c(c1)OC[C@H]1[C@H]2N2C(=O)CN(Cc3ccc(F)cc3)C(=O)[C@@]2(C)[C@H]1c1ccccc1	·	3	-8
O=C(COc1ccccc1)Nc1c(C(=O)N2CCC(N3CCCCC3)CC2)oc2ccccc12	·	25	9
CCOc1ccc(-c2ccc(SCC(=O)Nc3nnc(CC)s3)nn2)cc1	0%	5	-15
Cn1c(Sc2ccc(-c3cccnc3)n2C)ccc1-c1cccnc1	-5%[7.66 µM]	·	·
CC(C)(C)NC(=O)Cn1c(SCC(N)=O)nc2ccccc21	1%	-6	-89*
SMILES	KinaseGlo FLuc	KCNH2 WT inh	KCNH2 3.1 inh
Clc1ccc(-n2cccc2CN2CCc3c([nH]c4ccccc34)C2c2ccccn2)nc1 (configuration not stated)	1%	-33	-38
CCOc1ccc(NC(=O)c2ccccn2)cc1	13µM*	30	17
CC1CN(C(=O)COC(=O)/C=C/c2cccc([N+](=O)[O-])c2)CC(C)O1 (configuration not stated)	·	-14	-1
Cc1ccc(-n2c(Cc3ccccc3)nnc2SCC(=O)NNC(=O)Cc2ccccc2)cc1	1%	0	-80*
CCCn1c2ccccc2c2cnn(CC(=O)NC3CCCCC3)c(=O)c21	·	-226*	8
O=C(COC(=O)C1CC(=O)N(Cc2ccco2)C1)c1ccc(OC(=O)c2ccco2)cc1 (configuration not stated)	-7%	-2	22
COC(=O)C1=C(C)N(c2ccccc2)/C(=C/c2ccco2)C1=O	·	-3	-73*
CCOC(=O)C1=C(COC(=O)CCc2ccc(CC)cc2)NC(=O)NC1C (configuration not stated)	·	-2	?
CCOCCCNC(=O)c1ccc2c(c1)ncn2-c1ccccc1OC	·	-22	6
Nc1ccn([C@@H]2O[C@H](CNS(=O)(=O)c3cc4ccccc4s3)[C@@H](O)[C@H]2O)c(=O)n1	·	-30	15
COc1ccc(C2(c3ccc(OC)cc3)NC(=O)N(CC(=O)NCC(F)(F)F)C2=O)cc1	·	-27	8
O=C1OC(c2ccccc2)(c2ccccc2)c2ccccc21	·	-45	-40
COc1ccc(CCNC(=O)/C=C/c2ccc(C)cc2)cc1OC	4%	-1	-89*
CCCn1c2ccccc2c2cnn(CC(=O)NCCCN3CCN(c4ccccc4)CC3)c(=O)c21	·	8	-9
Cc1ccc(CN(C)C(=O)CN2C(=O)NC3(CCCc4ccccc43)C2=O)c(C)c1 (configuration not stated)	·	5	0
COc1ccc(OCCOC(=O)CNS(=O)(=O)c2ccc(SC)c([N+](=O)[O-])c2)cc1	·	-1	-10
CCn1nc(C)cc1C(=O)N(C)C1CCCN(Cc2ccccc2F)C1 (configuration not stated)	·	7	5
CCOc1ccc(NC(=O)c2ccc(F)c(S(=O)(=O)N3CCCC3)c2)cc1	·	-12	4
CCC(=O)OCC(=O)[C@@]1(OC(=O)CC)[C@@H](C)C[C@@H]2[C@H]3CCC4=CC(=O)C=C[C@]4(C)[C@@]3(F)[C@@H](O)C[C@@]21C	2%[39.9 µM]	·	·
Cc1oc(-c2ccc(Cl)cc2)nc1CN1CCC(C(=O)NCc2ccco2)CC1	0%	18	-71*
Cc1ccccc1Nc1nc(N)nc(CN2CCN(Cc3ccc4c(c3)OCO4)CC2)n1	0%	50	-2
CCCCN(CCCC)CCNC(=O)c1cn(CC)c2ccc(S(=O)(=O)N(C)C3CCCCC3)cc2c1=O	·	-70*	-83*
Cc1cccc(NC(=O)CN(C)S(=O)(=O)c2ccc(-c3ccc(=O)[nH]n3)s2)c1C	·	0	4
OCC1(CCOc2ccccc2)CCN(Cc2cc(Cl)ccc2O)CC1	·	5	4
O=C(N=c1nc2ccccn2s1)c1ccccc1	2.5µM*	10	7
SMILES	KinaseGlo FLuc	KCNH2 WT inh	KCNH2 3.1 inh
O=C(O)c1ccc2c(c1)C(=O)N(NC(=O)c1ccccc1)C2=O	-5%	-230*	-8
O=C(CN1CCSC1=O)N1CCN(S(=O)(=O)c2ccc(F)cc2)CC1	·	-4	19
CSc1ccc(NC(=O)NCCCN2CCC(Cc3ccccc3)CC2)cc1	·	-48	-106*
Cc1ccc(CCNC(=O)C23CN(Cc4ccccc4)CC2C(c2cccc([N+](=O)[O-])c2)=NO3)cc1 (configuration not stated)	0%	-25	-28
COc1ccc2[nH]c(C(=O)N3CCCN(Cc4ccc(F)cc4)CC3)cc2c1	·	45	-33
COc1cccc(NC(=O)COc2ccc(C(=S)N3CCN(C)CC3)cc2OC)c1	·	7	-4
O=C1C(=O)N(c2ccccn2)C(c2cccc(F)c2)/C1=C(/O)c1ccccc1 (configuration not stated)	·	3	-102*
Cc1cc(Cn2nc(-c3ccccc3C)cc2C(=O)O)on1	·	-1	?

Compound activity from PubChem BioAssay.
